The values that follow come from ChEMBL document CHEMBL2218924, “A broad activity screen in support of a chemogenomic map for kinase signalling research and drug discovery” (Biochem J, 2013).

Experiment [1] addresses T1, Serine/threonine-protein kinase TBK1 (Homo sapiens) (UniProt Q9UHD2).
T1 sequence (whole entry): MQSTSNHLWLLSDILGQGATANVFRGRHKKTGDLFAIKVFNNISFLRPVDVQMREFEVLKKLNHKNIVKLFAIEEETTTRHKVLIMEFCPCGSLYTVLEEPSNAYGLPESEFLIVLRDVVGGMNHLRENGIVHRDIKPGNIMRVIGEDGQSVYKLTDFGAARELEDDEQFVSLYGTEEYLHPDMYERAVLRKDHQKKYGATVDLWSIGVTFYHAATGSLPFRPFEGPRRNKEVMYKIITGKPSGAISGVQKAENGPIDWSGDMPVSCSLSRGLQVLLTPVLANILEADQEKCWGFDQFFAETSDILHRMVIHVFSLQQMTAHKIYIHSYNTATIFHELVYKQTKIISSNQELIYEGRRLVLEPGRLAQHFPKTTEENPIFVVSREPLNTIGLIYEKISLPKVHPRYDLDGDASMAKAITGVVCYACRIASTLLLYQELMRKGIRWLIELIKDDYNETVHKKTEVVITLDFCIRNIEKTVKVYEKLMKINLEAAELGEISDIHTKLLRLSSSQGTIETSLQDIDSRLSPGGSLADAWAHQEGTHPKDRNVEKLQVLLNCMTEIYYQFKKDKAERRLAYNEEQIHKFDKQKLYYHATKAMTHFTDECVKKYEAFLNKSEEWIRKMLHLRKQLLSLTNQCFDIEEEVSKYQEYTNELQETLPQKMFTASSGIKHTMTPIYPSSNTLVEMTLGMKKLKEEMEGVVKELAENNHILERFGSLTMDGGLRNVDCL
The conditions noted are these: at 10 µM.

The target in experiment [2] is T2, TGF-beta receptor type-1 (Homo sapiens) (UniProt P36897).
T2 sequence (whole entry): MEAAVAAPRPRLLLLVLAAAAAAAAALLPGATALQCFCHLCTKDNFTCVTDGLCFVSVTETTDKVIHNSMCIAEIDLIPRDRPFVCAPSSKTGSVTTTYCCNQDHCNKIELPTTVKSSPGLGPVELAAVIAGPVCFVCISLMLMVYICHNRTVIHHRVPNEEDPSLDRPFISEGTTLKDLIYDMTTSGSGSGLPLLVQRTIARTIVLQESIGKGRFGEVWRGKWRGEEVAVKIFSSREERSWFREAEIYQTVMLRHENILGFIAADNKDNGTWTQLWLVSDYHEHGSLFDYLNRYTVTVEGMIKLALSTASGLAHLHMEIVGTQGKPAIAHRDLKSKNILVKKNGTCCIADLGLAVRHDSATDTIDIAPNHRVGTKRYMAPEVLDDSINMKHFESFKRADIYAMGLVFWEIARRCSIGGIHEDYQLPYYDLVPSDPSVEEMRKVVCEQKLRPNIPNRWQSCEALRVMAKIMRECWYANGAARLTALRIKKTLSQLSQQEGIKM
The conditions noted are these: at 1 µM.

The target of experiment [3] is T2, TGF-beta receptor type-1 (Homo sapiens). The conditions noted are these: at 10 µM.
Experiment [4] has as its target Insulin-like growth factor 1 receptor (Homo sapiens) (UniProt P08069). The conditions noted are these: at 1 µM.
The target is the same in experiment [5]. The conditions noted are these: at 10 µM.
Experiment [6] addresses T3, Inhibitor of nuclear factor kappa-B kinase subunit alpha (Homo sapiens) (UniProt O15111).
T3 sequence (whole entry): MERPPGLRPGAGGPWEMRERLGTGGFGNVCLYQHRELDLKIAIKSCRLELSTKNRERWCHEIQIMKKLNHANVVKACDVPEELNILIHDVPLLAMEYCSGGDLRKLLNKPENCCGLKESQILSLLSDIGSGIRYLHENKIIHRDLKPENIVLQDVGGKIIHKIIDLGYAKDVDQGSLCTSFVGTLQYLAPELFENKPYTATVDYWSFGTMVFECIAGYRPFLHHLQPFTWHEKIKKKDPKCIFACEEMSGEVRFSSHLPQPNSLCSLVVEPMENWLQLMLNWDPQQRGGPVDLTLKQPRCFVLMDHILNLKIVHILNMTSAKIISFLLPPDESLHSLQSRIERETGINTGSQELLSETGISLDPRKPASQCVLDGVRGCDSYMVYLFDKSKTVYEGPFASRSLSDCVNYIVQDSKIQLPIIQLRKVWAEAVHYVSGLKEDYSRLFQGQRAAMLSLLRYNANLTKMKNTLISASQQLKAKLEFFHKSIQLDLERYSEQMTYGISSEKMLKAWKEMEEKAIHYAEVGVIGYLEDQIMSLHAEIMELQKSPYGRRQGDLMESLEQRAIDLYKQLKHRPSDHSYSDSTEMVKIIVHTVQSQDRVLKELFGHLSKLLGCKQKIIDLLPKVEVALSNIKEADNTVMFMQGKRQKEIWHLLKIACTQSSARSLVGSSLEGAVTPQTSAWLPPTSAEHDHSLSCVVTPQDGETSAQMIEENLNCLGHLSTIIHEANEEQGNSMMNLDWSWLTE
The conditions noted are these: at 1 µM.

Experiment [7] concerns the target T3, Inhibitor of nuclear factor kappa-B kinase subunit alpha (Homo sapiens). The conditions noted are these: at 10 µM.
The target of experiment [8] is T4, Inhibitor of nuclear factor kappa-B kinase subunit beta (Homo sapiens) (UniProt O14920).
T4 sequence (whole entry): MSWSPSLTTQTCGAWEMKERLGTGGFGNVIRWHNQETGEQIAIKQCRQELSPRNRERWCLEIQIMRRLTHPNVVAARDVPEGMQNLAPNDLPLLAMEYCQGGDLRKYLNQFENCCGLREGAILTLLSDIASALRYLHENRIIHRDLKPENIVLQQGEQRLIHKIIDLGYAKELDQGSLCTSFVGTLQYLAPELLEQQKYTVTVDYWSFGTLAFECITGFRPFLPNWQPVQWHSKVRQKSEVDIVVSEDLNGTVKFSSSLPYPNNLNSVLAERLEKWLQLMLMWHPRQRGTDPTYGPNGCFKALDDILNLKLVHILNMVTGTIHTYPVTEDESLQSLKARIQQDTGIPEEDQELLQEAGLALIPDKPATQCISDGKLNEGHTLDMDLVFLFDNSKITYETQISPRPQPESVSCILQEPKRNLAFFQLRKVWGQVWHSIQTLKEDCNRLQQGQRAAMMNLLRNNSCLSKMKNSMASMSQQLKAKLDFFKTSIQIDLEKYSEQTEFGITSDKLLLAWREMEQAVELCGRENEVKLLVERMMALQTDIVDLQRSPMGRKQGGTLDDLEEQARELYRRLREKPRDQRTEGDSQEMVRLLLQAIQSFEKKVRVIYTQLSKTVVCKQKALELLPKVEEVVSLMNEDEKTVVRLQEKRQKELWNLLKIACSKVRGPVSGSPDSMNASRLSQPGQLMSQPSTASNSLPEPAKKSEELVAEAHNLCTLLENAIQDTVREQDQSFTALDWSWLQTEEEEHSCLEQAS
The conditions noted are these: at 1 µM.

Experiment [9] deals with T4, Inhibitor of nuclear factor kappa-B kinase subunit beta (Homo sapiens). The conditions noted are these: at 10 µM.
For experiment [10], the target named is Insulin receptor (Homo sapiens) (UniProt P06213). The conditions noted are these: at 1 µM.
Sequence of Insulin receptor (Homo sapiens) (P06213 28-758 limits assumed): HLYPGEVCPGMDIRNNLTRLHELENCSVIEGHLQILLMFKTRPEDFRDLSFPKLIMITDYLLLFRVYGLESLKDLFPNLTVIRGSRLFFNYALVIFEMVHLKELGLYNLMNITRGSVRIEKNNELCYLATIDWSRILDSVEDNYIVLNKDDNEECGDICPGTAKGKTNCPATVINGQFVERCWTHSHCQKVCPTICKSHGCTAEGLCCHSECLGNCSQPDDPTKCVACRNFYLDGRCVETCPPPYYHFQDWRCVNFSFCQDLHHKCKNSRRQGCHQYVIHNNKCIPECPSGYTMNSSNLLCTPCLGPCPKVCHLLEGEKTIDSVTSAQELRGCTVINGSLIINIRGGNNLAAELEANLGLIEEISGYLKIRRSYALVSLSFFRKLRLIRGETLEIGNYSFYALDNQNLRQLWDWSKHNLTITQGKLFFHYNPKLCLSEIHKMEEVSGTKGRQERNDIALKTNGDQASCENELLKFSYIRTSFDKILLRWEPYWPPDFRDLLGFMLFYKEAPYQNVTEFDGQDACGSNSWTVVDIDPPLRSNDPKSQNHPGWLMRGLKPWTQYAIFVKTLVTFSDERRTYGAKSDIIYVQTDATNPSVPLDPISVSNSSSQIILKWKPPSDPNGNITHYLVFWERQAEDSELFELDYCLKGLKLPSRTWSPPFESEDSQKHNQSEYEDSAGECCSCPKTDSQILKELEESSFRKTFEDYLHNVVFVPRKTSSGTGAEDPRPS
Sequence of Insulin receptor (Homo sapiens) (P06213 763-1382 limits assumed): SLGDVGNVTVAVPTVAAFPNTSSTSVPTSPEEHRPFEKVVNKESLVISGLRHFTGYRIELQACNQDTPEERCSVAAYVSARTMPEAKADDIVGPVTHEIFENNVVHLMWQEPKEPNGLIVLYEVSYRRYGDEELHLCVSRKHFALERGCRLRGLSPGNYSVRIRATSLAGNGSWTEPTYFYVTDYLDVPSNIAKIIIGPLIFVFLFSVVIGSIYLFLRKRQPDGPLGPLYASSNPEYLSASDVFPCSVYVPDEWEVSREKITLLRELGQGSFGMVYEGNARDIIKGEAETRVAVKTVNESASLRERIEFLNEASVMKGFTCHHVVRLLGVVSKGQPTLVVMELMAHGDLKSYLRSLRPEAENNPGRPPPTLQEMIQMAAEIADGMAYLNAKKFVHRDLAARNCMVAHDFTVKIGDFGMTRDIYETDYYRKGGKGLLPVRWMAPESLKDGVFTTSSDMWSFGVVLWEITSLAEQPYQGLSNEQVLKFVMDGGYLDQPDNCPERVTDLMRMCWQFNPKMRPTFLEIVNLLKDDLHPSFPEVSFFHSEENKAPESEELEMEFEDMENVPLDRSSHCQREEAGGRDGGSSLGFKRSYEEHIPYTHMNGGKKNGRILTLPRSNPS

Sequence of Insulin-like growth factor 1 receptor (Homo sapiens) (P08069 31-736 limits assumed): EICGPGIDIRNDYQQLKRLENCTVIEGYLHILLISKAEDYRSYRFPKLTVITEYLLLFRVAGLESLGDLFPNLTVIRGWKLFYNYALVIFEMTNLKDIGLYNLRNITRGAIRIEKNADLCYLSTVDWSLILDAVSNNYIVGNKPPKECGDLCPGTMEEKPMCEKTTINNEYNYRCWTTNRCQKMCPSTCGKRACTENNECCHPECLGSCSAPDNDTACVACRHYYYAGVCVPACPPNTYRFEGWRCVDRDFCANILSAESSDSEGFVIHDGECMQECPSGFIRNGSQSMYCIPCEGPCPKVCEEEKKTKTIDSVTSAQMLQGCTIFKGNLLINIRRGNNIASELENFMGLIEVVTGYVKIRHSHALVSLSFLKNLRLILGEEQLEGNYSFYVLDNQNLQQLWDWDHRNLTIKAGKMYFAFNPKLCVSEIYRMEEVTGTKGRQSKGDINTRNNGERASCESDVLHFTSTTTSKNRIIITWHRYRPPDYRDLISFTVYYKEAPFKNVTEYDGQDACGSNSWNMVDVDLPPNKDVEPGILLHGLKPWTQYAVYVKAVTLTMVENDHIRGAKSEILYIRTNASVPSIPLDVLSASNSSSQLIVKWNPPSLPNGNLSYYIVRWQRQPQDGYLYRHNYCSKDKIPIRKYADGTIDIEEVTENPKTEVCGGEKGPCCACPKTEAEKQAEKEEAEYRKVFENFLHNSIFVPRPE
Sequence of Insulin-like growth factor 1 receptor (Homo sapiens) (P08069 741-1367 limits assumed): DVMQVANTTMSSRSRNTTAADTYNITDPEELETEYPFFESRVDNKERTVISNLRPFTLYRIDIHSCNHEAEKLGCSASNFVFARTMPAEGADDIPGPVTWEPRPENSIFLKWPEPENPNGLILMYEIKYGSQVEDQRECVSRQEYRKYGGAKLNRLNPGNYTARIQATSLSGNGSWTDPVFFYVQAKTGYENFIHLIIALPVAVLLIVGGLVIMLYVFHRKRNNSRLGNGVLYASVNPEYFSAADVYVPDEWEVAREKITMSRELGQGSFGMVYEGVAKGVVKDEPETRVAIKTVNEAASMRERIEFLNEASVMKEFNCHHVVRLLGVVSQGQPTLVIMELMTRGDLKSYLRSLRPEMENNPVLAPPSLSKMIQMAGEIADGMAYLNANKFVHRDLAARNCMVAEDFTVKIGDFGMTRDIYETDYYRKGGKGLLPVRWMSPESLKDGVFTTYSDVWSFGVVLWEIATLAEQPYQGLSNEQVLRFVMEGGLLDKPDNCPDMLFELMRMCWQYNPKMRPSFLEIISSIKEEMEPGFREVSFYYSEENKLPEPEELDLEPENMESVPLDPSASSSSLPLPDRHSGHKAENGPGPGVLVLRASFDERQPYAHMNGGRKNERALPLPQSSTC

By residual activity is commonly meant the signal under treatment as a percentage of the control signal. On to `COc1cccc(-c2cc(=O)c3ccccc3o2)c1N`, for which the residual activity in experiment [1] was 95%; in [2] it was 104%; in [3] it was 93%; in experiment [4] it was 93%; in experiment [5] it was 97%; in experiment [6] it was 105%. For the same molecule, the residual activity in experiment [7] is 97%; in experiment [8] it was 125%; in experiment [9], 109%; in [10], 109%.
